The record followed here is PubChem BioAssay AID720600 (Broad Institute, 2013).

This assay is described as follows: SNB-19 glioblastoma cell viability loss, dose response, HRAS target identification, Alamar Blue fluorescence, 8/24/48 h, dry powder (AID 720600). The note with it: SNB-19 viability, 8-48 h; series mostly up to 35 µM. Background: The colour change of resazurin is a common sign of viable cells or microbes.

The structures appear in SMILES notation. Entries with a potency or affinity are not part of this list. Records with an inconclusive call do not appear. The source made the active and inactive calls.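 Rule for the calls: active = compound whose half-maximal dose for viability loss stays within twice the top tested dose at all three treatment times; inconclusive = treatment times disagree in their calls; inactive = inactive at every treatment time.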

For the compound `CCC(=O)N(c1ccc(OC)c(Cl)c1)C(C(=O)NCCc1ccccc1)c1cccs1` (configuration not stated), the call was inactive. With `Cc1onc(C(=O)N2CCN(C(c3ccncc3)c3ccncc3)CC2)c1[N+](=O)[O-]` the entry was “inactive”.
